PNC assembly inh = blocks assembly of the perinucleolar compartment; PC3M PTB-GFP, PNC prevalence imaging, 16 h; hits give low values; 140,000 tested, 3.1% active; activity change (PNC), negative = inhibition, % at 10 µM;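 active = readout at or below -70, meaning at least 70% loss of cells showing the perinucleolar compartment, a nuclear body marking cancer cells; inconclusive = readout between -30 and a set limit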
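PC3M cells stably expressing PTB-GFP, 750–1000 cells/well, treated 16 h at 37 °C with compound (23 nl of library stock), in duplicate. After paraformaldehyde fixation and Hoechst stain, imaged at 20x; PNC prevalence scored by image analysis.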
HPGD block = blocks human HPGD enzyme activity; P15428; 150,000 tested, 4.3% active; purified HPGD, NADH fluorescence kinetic, PGE2 substrate; Potency, µM, actives largely listed as inhibitors; AID 894
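NADH formation kinetics: reaction with 30 uM PGE2 and 1 mM NAD+ (final), 20 nM enzyme, Tris-HCl pH 8 with Tween 20, after 15 min compound preincubation at room temperature. Fluorescence change, last versus first of five reads.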
ALDH1A1 inh = inhibitors of human aldehyde dehydrogenase 1A1; P00352; Purified ALDH1A1, NADH fluorescence, propionaldehyde substrate; Potency, µM (series often up to 75.3 µM), hits mostly inhibitors; 220,000 tested, 7.3% active
Target sequence (P00352 whole entry, looked up): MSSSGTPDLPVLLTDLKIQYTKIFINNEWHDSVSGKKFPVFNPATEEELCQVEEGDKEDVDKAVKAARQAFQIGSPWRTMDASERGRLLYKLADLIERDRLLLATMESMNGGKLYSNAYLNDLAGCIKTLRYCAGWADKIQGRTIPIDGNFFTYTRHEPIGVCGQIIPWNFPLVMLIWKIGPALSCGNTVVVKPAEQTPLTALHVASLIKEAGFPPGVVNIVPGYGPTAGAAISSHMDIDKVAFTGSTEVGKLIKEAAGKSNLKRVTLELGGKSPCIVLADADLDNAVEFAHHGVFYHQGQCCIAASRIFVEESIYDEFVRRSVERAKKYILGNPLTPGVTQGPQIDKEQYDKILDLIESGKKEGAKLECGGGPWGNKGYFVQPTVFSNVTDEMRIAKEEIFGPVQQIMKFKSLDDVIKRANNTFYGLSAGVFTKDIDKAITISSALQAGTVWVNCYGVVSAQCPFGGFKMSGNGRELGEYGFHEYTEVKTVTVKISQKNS
A number is an active result; - = inactive; ? = inconclusive; . = no result shown; [ ] = remark or other dose. Only some compounds are listed: those with a hit (about 11% of all), similar ones and a draw of the others. Unless noted, calls follow the shape of the dose curve; as a rule, active = well fitted inhibition curve with a large enough effect (not every such curve was filed as active); inconclusive = small, poorly fitted or top-dose-only effect, or another doubt; inactive = no such curve, though single readings can be large or run the other way.

SMILES | PNC assembly inh | HPGD block | ALDH1A1 inh
O=C(CCNc1cccc(Cl)c1)c1ccco1 | - | - | 7.1µM
COc1ccc2[nH]cc(CCNc3nc(-c4ccccc4CN(C)C)nc4ccccc34)c2c1 | . | - | ?
Cc1cc(C)c(NC(=O)C2CCN(c3cnccn3)CC2)c(C)c1 | - | - | -
Cc1ccc(S(=O)(=O)N2CCN(C(=O)N(c3ccccc3)c3ccccc3)CC2)cc1 | ? | - | ?
O=C1CCCc2c1cc(C(=O)O)c(=O)n2-c1ccccc1 | . | . | -
CCOc1cc(/C=N/O)cc(Br)c1OCC(=O)NCc1ccccc1 | - | 17.8µM | ?
COc1c(Cl)cc(C(=O)Nc2ccccc2-c2ccccc2)cc1Cl | - | - | 13µM
CCOC(=O)c1ccc(NC(=O)CSC2=NC(=O)C(CC)C(=O)N2)cc1 (stereo unspecified) | - | - | -
CCc1nnc(NC(=O)CCN(c2cc(C)cc(C)c2)S(=O)(=O)c2ccc(Cl)cc2)s1 | -94 | . | -
C=CCN1C(=O)/C(=C\c2ccco2)C(C(=O)OC)=C1C | - | 32µM | -
COc1ccc(NC(=O)[C@@H](NC(N)=O)C(C)C)cc1Cl | . | . | -
Clc1ccccc1-c1cc(NCc2ccccc2)ncn1 | . | . | -
Cc1ccc(-c2nn3nnnc3c3ccccc23)cc1C | - | - | 7.1µM
Cc1ccc(S(=O)(=O)CC#CCOC(=O)c2ccc([N+](=O)[O-])cc2)cc1 | ? | 12.6µM | 1.12µM
Cc1cccc(C(=O)NCCN2CCOCC2)c1[N+](=O)[O-] | - | - | -
Cc1ccc(-c2nnc3n2N=C(c2ccccc2)CS3)cc1 | - | - | ?
CCOC(=O)c1c(C)c(C(=O)NCc2ccc(OC)cc2)c(C)n1C | . | . | 7.9µM
Cc1ccc(-n2c(C)cc(/C=c3/sc4nc5ccccc5n4c3=O)c2C)cc1 | - | - | ?
COC(=O)CC1C(=O)NCCN1C(=O)NC1CCCCC1 (stereo unspecified) | - | - | -
O=C(CCCn1c(=S)[nH]c2ccc(Br)cc2c1=O)N1CCN(c2ccccn2)CC1 | - | - | -
Cc1cc(C)cc(-n2cnc3cc(C(=O)O)ccc32)c1 | - | 16µM | -
COC(=O)C1=C(C)N=c2s/c(=C3\C(=O)Nc4ccccc43)c(=O)n2C1c1ccccc1 (stereo unspecified) | - | - | -
O=C(N/N=C\c1c(O)ccc2ccccc12)c1ccc(Cn2cccn2)o1 | - | - | -
CCOC(=O)c1c(-c2ccc(C)o2)csc1NC(=S)NC(=O)N(C)C | - | - | ?
C=CCSC1=NC(N)=C(C#N)C2(CCCCC2)C1C(N)=O (stereo unspecified) | - | - | ?
SMILES | PNC assembly inh | HPGD block | ALDH1A1 inh
CC(Cl)C(=O)c1ccc2c(c1)CCN2C(=O)C1CC1 (stereo unspecified) | . | . | 1.4µM
CCN(CC)S(=O)(=O)c1ccc(-c2nnc(SCC(C)=O)o2)cc1 | ? | - | ?
O=C(CN1CCCc2ccccc21)Nc1ccccc1[N+](=O)[O-] | . | . | -
Cc1oc2c(c1C(=O)NC(Cc1c[nH]c3ccccc13)C(=O)O)CCCC2 (stereo unspecified) | - | . | -
CC(C)=C1SC(N2CCCCC2)=NC1=O | - | - | -
O=C(CN1CCCCCC1)N/N=C/c1ccc(Cl)c(Cl)c1 | - | - | -
O=C(/C=C/c1cccc([N+](=O)[O-])c1)NCCSCc1ccccc1Cl | ? | - | 13µM
CC1(C)CC(=O)C(C=NCc2ccccn2)=C(O)C1 | ? | - | -
CCOCCOC(=O)c1[nH]c2c(c1C)C(=O)CC(c1cccs1)C2 (stereo unspecified) | . | . | -
c1cncc(-c2cc(-c3cc(-c4cccnc4)n[nH]3)[nH]n2)c1 | . | - | -[13.5 µM]
COc1ccc(N2CCN(C(=O)/C=C/c3ccco3)CC2)cc1 | . | . | 22µM
Cc1cc(C)n(C(=O)c2cc3ccccc3c(=O)o2)n1 | - | - | -
COC(=O)c1sccc1NC(=O)CN(C)NS(=O)(=O)c1ccc([N+](=O)[O-])cc1 | - | - | 1.58µM
CCC(=O)Nc1ccc2nc(SCC(=O)N3CCCC3)sc2c1 | - | 15.8µM | ?
CCOCCCNC(=O)CCCOc1ccccc1 | ? | - | -
CCCc1cc(=O)[nH]c(SCc2cc(Cl)ccc2OC(F)F)n1 | - | 14µM | -
COC(=O)c1cc(O)c(OCc2ccccc2)c(O)c1 | -85 | ? | -
CCCn1c2c(c(O)c(C(=O)Nc3nc4ccccc4s3)c1=O)CCCC2 | . | . | -
